# Laboratory results: PubChem BioAssay AID504848 (National Center for Advancing Translational Sciences (NCATS), 2011)
# Out of some 2,300 compounds screened, about 1,400 (61%) were called active. Another 29% or so got no clear call; they are omitted. So high a share suggests a set chosen from earlier hits. This is one part of the list. Values without a mark were called inactive. The call rests on the fitted dose curve; in most records, active means well fitted inhibition curve with a large enough effect; inconclusive means small, poorly fitted or top-dose-only effect, or effect the other way; inactive means no such curve, though single readings can be large or run the other way.
# Assay: Confirmation screen for delayed death inhibitors of the malarial parasite plastid, 96 hour incubation; further: nearly all actives have a fitted effect of over 60% in size
# Details: P. falciparum luciferase growth in erythrocytes; series mostly up to 28.7 µM; activity change, negative = inhibition: at the top concentration
# Procedure, shortened: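 Two-generation (96 h, 37 C) exposure of P. falciparum carrying an integrated firefly luciferase reporter in erythrocytes, 0.1% parasitemia and 2% hematocrit final, Albumax-supplemented RPMI. Luminescence decrease measures growth inhibition.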
# On the % scale 0 is the no-effect control and ±100 the full control effect; potency means the concentration at half of the fitted maximal effect.
SMILES,"activity change, negative = inhibition [%]",Potency
CCOC(=O)CSc1nnc(CNc2nc(-c3ccccc3)cs2)n1C,–,10 µM (active)
Cc1oc(/C=N/NS(=O)(=O)c2ccccc2)cc1Br,-5.08,–
CCOC(=O)CSc1nnc(NC(=O)c2cccc([N+](=O)[O-])c2)s1,–,11.2 µM (active)
Cc1ccccc1-n1c(SCC(=O)c2c(N)n(C3CC3)c(=O)[nH]c2=O)nnc1N1CCOCC1,–,7.94 µM (active)
O=C(CCl)Nc1ccc(S(=O)(=O)Nc2nccs2)cc1,–,1.26 µM (active)
CC(C)NC(=S)N/N=C/c1sc(N2CCCCC2)nc1-c1cccs1,–,5.01 µM (active)
C=CCNC(=O)c1onc(CSc2cccc(Cl)c2)c1C(=O)O,-11.1,–
CCCCCCCNC(=O)C1(CC2CC(c3ccc(Cl)cc3)=NO2)CCN(C(=O)C2CCCC2)CC1 (stereo unspecified),–,10 µM (active)
COc1ccc(NC(=O)C#Cc2ccccc2)cc1,–,7.94 µM (active)
O=[N+]([O-])c1ccc(C(O)C[n+]2ccccc2)cc1 (stereo unspecified),–,10 µM (active)
CCc1ccc(NC2=CC(=O)C(=O)c3ccccc32)cc1,–,0.447 µM (active)
CCOC(=O)c1ccc(N2N=C(C)/C(=C/C=C/c3ccco3)C2=O)cc1,–,5.62 µM (active)
Cc1ccc(S(=O)(=O)Nc2cccc3ncccc23)s1,–,3.98 µM (active)
Cc1ccc(Cl)cc1N1CCN(c2cccc[n+]2C)CC1,–,2 µM (active)
CCOc1ccc(S(=O)(=O)Nc2cc(S(=O)(=O)N(CC)CC)ccc2N2CCCC2)cc1,–,0.501 µM (active)
O=C1CSC(c2cccnc2)N1CCc1ccccn1 (stereo unspecified),3.07,–
Cc1ccc(NC2=C/C(=N\S(=O)(=O)c3cccs3)c3ccccc3C2=O)c(C)c1,–,0.0708 µM (active)
COc1cc(-c2ccc(NC(=O)NC3CC3)c(OC)c2)ccc1NC(=O)NC1CC1,–,11.2 µM (active)
Cc1cccc(NCc2cccc3ccccc23)n1,–,14.1 µM (active)
CCN1CCN(c2ccc(NC(=O)c3ccc([N+](=O)[O-])o3)cc2Cl)CC1,–,7.94 µM (active)
Cc1ccc(-c2nc(-c3cccnc3)sc2CC(=O)Nc2ccc(C)c(Cl)c2)cc1,–,4.47 µM (active)

SMILES,"activity change, negative = inhibition [%]",Potency
CCC(C)[C@H](NC(=O)NCCCOC(C)C)C(=O)OC (stereo partly specified),-4.01,–
COc1cc(CNC(=O)CCn2nc(C)c3c(C)n(-c4ccccc4)nc3c2=O)cc(OC)c1OC,–,12.6 µM (active)
CCCSc1sc(C(=O)OC)c(-c2cccs2)c1C#N,-103,–
CC(C)NC(=O)c1onc(CSc2cccc(F)c2)c1C(=O)O,-23.2,–
CCOc1ccc(S(=O)(=O)N2CCCC(C(=O)NC3CC3)C2)cc1Cl (stereo unspecified),–,10 µM (active)
COC(=O)Cc1ccc(NC(=O)C(c2ccccc2)c2ccccc2)cc1,–,10 µM (active)
Brc1ccccc1-c1nnc(COc2ncnc3c2cnn3-c2ccccc2)o1,-8.78,–
O=Nc1c(-c2c(O)[nH]c3cc(Br)ccc23)[nH]c2ccccc12,–,3.16 µM (active)
Cc1nnc(N2CCCC(C(=O)NCc3cccc(F)c3)C2)c2nn(-c3ccccc3)c(C)c12 (stereo unspecified),–,12.6 µM (active)
OC(CN1C2=NCCN2c2ccccc21)c1ccc2c(c1)OCO2 (stereo unspecified),–,2.51 µM (active)
COc1cccc(CN2CCN(c3nc4nonc4nc3N3CCCCC3)CC2=O)c1,–,1.78 µM (active)
COc1ccc(/C=C2\N=C(SC)N(c3ccccc3OC)C2=O)cc1,–,12.6 µM (active)
CCN1C/C(=C/c2ccc(OC)c(O)c2)C(=O)/C(=C/c2ccc(OC)c(O)c2)C1,–,14.1 µM (active)
O=C(NC1CCC1)C1CCC(=O)N(Cc2ccccc2F)C1 (stereo unspecified),-10.3,–
CN1CCN(C(=O)c2cc(COc3c(F)cccc3F)on2)CC1c1ccccc1 (stereo unspecified),-16,–
CCOC(=O)N1CCN(C(=O)c2ccc(Cl)c(S(=O)(=O)N3CCCC3)c2)CC1,–,12.6 µM (active)
COc1cc(/C=C/C(=O)Nc2cccnc2)cc(OC)c1OC,–,11.2 µM (active)
CCCc1c(NC(=O)Nc2ccc(F)cc2)cnn1-c1ccccc1,–,11.2 µM (active)
CC(C)N1C/C(=C/c2ccsc2)C(=O)/C(=C/c2ccsc2)C1,–,5.62 µM (active)
COc1ccc(Nc2cccc(Cl)c2)c(C(=O)O)c1,-20.8,–
Oc1ccc(Cl)cc1CNc1cnc2ccccc2c1,–,11.2 µM (active)

SMILES,"activity change, negative = inhibition [%]",Potency
COc1ccccc1-c1coc2cc(OC(=O)N3CCOCC3)ccc2c1=O,-2.61,–
CC(C)C1N=C(c2ccc3c(c2)OCO3)CC(c2ccccc2O)N1 (stereo unspecified),–,14.1 µM (active)
COc1ccc(Cn2c(-c3ccccc3)nc3c(c(=O)c4ccccc4n3C)c2=O)cc1,–,10 µM (active)
Cc1ccc(C)c(/C=C/C(=O)c2ccccc(=O)c2O)c1,–,11.2 µM (active)
Cc1ccn2c(NC3CCCC3)c(-c3ccccn3)nc2c1,–,3.16 µM (active)
Cn1c(CCN2CCCCC2)nc2cc(NS(=O)(=O)c3ccc(F)cc3)ccc21,–,12.6 µM (active)
CC(C)NS(=O)(=O)c1ccc(NC(=S)NC(=O)c2ccc(-c3ccccc3)cc2)cc1,–,5.01 µM (active)
CN(C)S(=O)(=O)c1cccc(NC(=O)CSc2cccc3cccnc23)c1,–,7.94 µM (active)
COc1ccc(S(=O)(=O)N2CCC(C(=O)Nc3ccccc3N3CCCCC3)CC2)cc1OC,–,7.94 µM (active)
N#Cc1c(N2C(=O)Nc3ccccc3N2O)sc2c1CCCCCC2,–,14.1 µM (active)
Cc1ccc(S(=O)(=O)N2CCN(C(=O)c3cc(S(=O)(=O)N(C)C)ccc3N3CCCC3)CC2)c(C)c1,–,8.91 µM (active)
O=c1[nH]c(C2CCN(S(=O)(=O)c3cccc([N+](=O)[O-])c3)CC2)nc2c1nnn2Cc1ccccc1,–,8.91 µM (active)
CC(Oc1ccc(F)cc1)C(=O)Nc1ccc2ccccc2c1 (stereo unspecified),1.14,–
Cc1c(OC(C)C(=O)N2C[C@H]3C[C@@H](C2)c2cccc(=O)n2C3)ccc2c3c(c(=O)oc12)CCC3 (stereo partly specified),–,11.2 µM (active)
COc1cccc(NC(=O)CSc2ccc3nnc(CCNC(=O)c4ccccc4)n3n2)c1,-98.6,–
CCC(=O)NCCc1cc2ccc(C)cc2[nH]c1=O,1.76,–
COc1cc(CN2CCN(S(=O)(=O)c3ccccc3)CC2)cc(OC)c1OC,–,2.24 µM (active)
Cc1cc(=O)nc2c3ccccc3n(CC(=O)NCCC3=CCCCC3)n12,–,8.91 µM (active)
O=C(c1cc(COc2ccc(F)cc2Cl)on1)N1CCN(C2CCCCC2)C(=O)C1,–,11.2 µM (active)
